# Reference: PubChem BioAssay AID489018 (Southern Research Specialized Biocontainment Screening …, 2010)
# Hit rate of the full screen: of about 2,300 compounds, about 350 (15%) were called active. The rule behind the calls is not given here. These entries were drawn from the full list. Measured potencies and affinities stand elsewhere.
# Assay: HepG2 cell cytotoxicity, dose response, cytotoxicity control for non-replicating M. tuberculosis project (AID 489018);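 note: HepG2 human liver cells; 100% = vehicle-treated cells and 0% = background signal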
# Conditions: series mostly up to 20 µM; viability: at the top concentration
row,SMILES,viability
1,O=C(NN=C(Cc1ccccc1)Cc1ccccc1)c1ccncc1,98.5% (inactive)
2,CCCCCn1c(=O)c2ccccc2n2c(CCl)nnc12,89.4% [at 5 µM] (inactive)
3,CC(C)(C)Nc1nc(NC(C)(C)C)nc(-n2ccnc2)n1,108% [at 5 µM] (inactive)
4,CN1/C(=C\C(=O)COC(=O)C2COc3ccccc3O2)C(C)(C)c2ccccc21 (configuration not stated),105% [at 5 µM] (inactive)
5,Cc1cccc(-c2nnc3sc(-c4ccccc4C)nn23)c1,88.6% (inactive)
6,Cc1cc(C)cc(OC(=O)CCN2C(=O)c3ccccc3C2=O)c1,104% (inactive)
7,COc1ccc(/C=N/Nc2cc(C)nc(-n3nc(C)cc3C)n2)c(OC)c1,98.1% [at 5 µM] (inactive)
8,CCOc1ccc(Nc2cc(C)nc(-n3nc(C)cc3C)n2)cc1,79.6% (inactive)
9,Cc1cc(N2CCN(c3ccccc3)CC2)nc(-n2nc(C)cc2C)n1,92.3% [at 5 µM] (inactive)
10,Cc1cc(N2CCC(C)CC2)nc(-n2nc(C)cc2C)n1,96.4% [at 5 µM] (inactive)
11,Cc1ccc(NC(=O)ON=C2CCCC2)cc1,75.1% (inactive)
12,Cc1cc(NC(=O)C2CCCCC2)n(-c2nc3ccccc3[nH]2)n1,117% [at 5 µM] (inactive)
13,O=C(OCn1nnc2ccccc2c1=O)c1cccs1,111% [at 5 µM] (inactive)
14,COc1cc(/C=N/NC(=O)c2ccncc2)ccc1OC(=O)c1cccc(F)c1,105% [at 5 µM] (inactive)
15,O=C(NCCCN1CCOCC1)c1c(O)c2cc(Br)cc(Br)c2[nH]c1=O,75.9% (inactive)
16,CC(C)Cc1nnc(NC(=O)CCS(=O)(=O)c2ccc(Cl)cc2)s1,99.2% (inactive)
17,C=CCNc1nnc(Sc2ncccc2[N+](=O)[O-])s1,108% (inactive)
18,Cc1cccc(OC(=O)c2sc3ncn(C)c(=O)c3c2C)c1,97.7% (inactive)
19,COc1cccc(N2C(=O)NC(=O)/C(=C/c3ccc([N+](=O)[O-])s3)C2=O)c1,87.9% (inactive)
20,CCCc1nnc(NC(=O)c2cc3ccccc3oc2=O)s1,97.8% (inactive)
21,CCc1ccc(OCC(=O)Nc2ccncc2)c(Br)c1,93.6% [at 5 µM] (inactive)
22,CCOc1ccc(C(=O)Nc2nnc(C3=COCCO3)o2)cc1,85.8% (inactive)
23,Cc1ccccc1C(=O)Nc1nnc(-c2ccco2)o1,94.8% (inactive)

row,SMILES,viability
1,O=C(CCS(=O)(=O)c1ccccc1)Nc1nnc(-c2ccco2)o1,90.4% (inactive)
2,CC(C)(C)c1ccc(C(=O)Nc2nnc(C3=COCCO3)o2)cc1,93.6% [at 5 µM] (inactive)
3,O=C(Nc1nnc(C2=COCCO2)o1)c1ccc(Cc2ccccc2)cc1,99.9% (inactive)
4,Cc1ccsc1C(=O)OCC(=O)Nc1nnc(-c2ccccc2)o1,102% (inactive)
5,Cc1cc(C(=O)COc2cccc3cccnc23)c(C)n1C,94.5% (inactive)
6,CN(O)/C=c1/ccc2c(n1)C(=O)C=CC=2,85.6% (inactive)
7,Cc1ccc(-c2cc(C(F)F)nc(S(C)(=O)=O)n2)cc1,106% (inactive)
8,CN1C(=O)NC(=O)/C(=C/c2ccc([N+](=O)[O-])s2)C1=O,87.8% (inactive)
9,CC1Cc2cc(/C=C3/SC(=S)NC3=O)ccc2O1 (configuration not stated),88% (inactive)
10,COc1ccc(S(=O)(=O)N(C(C)=O)c2ccc(OC(C)=O)c3ccccc23)cc1[N+](=O)[O-],96.7% (inactive)
11,Cc1ccccc1Nc1c(-c2ccccn2)nc2ccccn12,99.6% [at 5 µM] (inactive)
12,O=C(CCN1CCOCC1)c1ccc(Br)cc1,85.7% (inactive)
13,O=c1[nH]c(O)c(/C=C2/C=CC(c3cc(Cl)ccc3Cl)=N2)c(=O)[nH]1,106% (inactive)
14,CCOC(=O)Cc1cc(=O)n2[nH]cc(-c3ccc(Cl)cc3)c2n1,85.6% (inactive)
15,CCOC(=O)C1(O)CC(C)=NN1C(=O)c1cccc(Br)c1 (configuration not stated),90.3% (inactive)
16,CN(C)CCOc1nc(-c2ccccc2)nc2c1oc1ccccc12,107% [at 5 µM] (inactive)
17,COc1ccc(CN2C(=O)/C(=C/c3ccncc3)SC2=S)cc1,89.6% (inactive)
18,Cc1ccccc1OCC(=O)OCC(=O)c1ccc[nH]1,105% (inactive)
19,Cc1cc(CC(C)C)n(-c2nc3ccccc3c(=O)n2OCC(N)=O)n1,85% (inactive)
20,O=C1/C(=C/c2ccccn2)COc2ccccc21,96.3% (inactive)
21,Cc1ccc(OCC(=O)OCc2c(C)noc2C)cc1C,107% (inactive)
22,COc1cc(N=c2ssnc2Cl)cc(OC)c1,101% (inactive)
23,COc1cc(OC)nc(-n2ncc(Br)c(Br)c2=O)n1,88.1% [at 5 µM] (inactive)

row,SMILES,viability
1,Cc1ccc(OCC(=O)Nc2ccc([N+](=O)[O-])cc2)cc1,96.2% (inactive)
2,Cc1ccc(NC(=O)COCC(=O)Nc2ccc(C)cc2)cc1,98.9% (inactive)
3,CC(=O)OCCN(C)c1cc(SC(C)C)c2nonc2c1[N+](=O)[O-],97.2% (inactive)
4,CC(=O)OCCNc1cc(SCc2ccco2)c2nonc2c1[N+](=O)[O-],95.5% (inactive)
5,Cc1cccc(Cc2cnc(NC(=O)C3=NCCN3)s2)c1,107% [at 5 µM] (inactive)
6,S=C1SCN(Cc2cccnc2)CN1Cc1ccccc1,97.6% (inactive)
7,O=C1N(c2ccc3c(c2)OCCO3)C(c2ccccc2)C1(F)F (configuration not stated),98.1% (inactive)
8,COc1ccc(CNC(=O)c2cc3cccc(O)c3oc2=N)cc1,104% (inactive)
9,Clc1ccc(CN2C3=NCCCN3c3ccccc32)cc1,92.4% (inactive)
10,COc1ccccc1NC(=O)C(=O)/C=C(\O)c1ccccc1,96% (inactive)
11,COc1ccc(NC(=O)c2ccc(-c3ccc([N+](=O)[O-])cc3)o2)cc1OC,88.5% (inactive)
12,O=C(Nc1nnc(C2=COCCO2)o1)c1ccc(F)cc1,110% [at 5 µM] (inactive)
13,Cc1nnc(NC(=O)c2ccc3ccccc3c2)o1,112% (inactive)
14,CCCCCCOC(=O)C(C#N)c1nc2ccccc2nc1N1CCN(CC)CC1 (configuration not stated),98.2% [at 5 µM] (inactive)
15,CCCNC(=O)NC(=O)COc1ccc(-c2ccc(C#N)cc2)cc1,102% (inactive)
16,Cc1cccc(OC(=O)c2ccc3nccnc3c2)c1,107% (inactive)
17,O=C1CC(=O)CC(c2ccccc2)C1,110% (inactive)
18,CCOC(=O)CN1NC2(CCCC(C)C2)NC1=S (configuration not stated),99.3% (inactive)
19,CCOC(=O)COc1ccc2c(=O)c(-c3ccccc3)coc2c1,95.6% (inactive)
20,O=C(N/N=C/c1ccc(OC(=O)c2cccs2)cc1)c1ccccn1,100% [at 5 µM] (inactive)
21,CN(/N=C/c1ccc([N+](=O)[O-])o1)c1ccccc1,103% (inactive)
22,O=c1oc(-c2ccccc2[N+](=O)[O-])nc2ccccc12,112% (inactive)
23,Nc1nc2ccccc2n1CCOc1ccc(Br)cc1,99.2% [at 5 µM] (inactive)

row,SMILES,viability
1,Cc1c(C(=O)NNC(=O)c2csc(N3CCOCC3)n2)oc2ccccc12,85.8% (inactive)
2,O=C(N/N=C/C=C/c1cccc([N+](=O)[O-])c1)c1ccncc1,102% (inactive)
3,O=C(Nc1nccs1)c1cc2cc(Cl)ccc2oc1=O,73.2% (inactive)
4,CCCCCn1nnc2c(=O)oc3ccccc3c21,105% (inactive)
5,Cc1cc(=O)[nH]c(-n2nc(C)cc2C)n1,102% [at 5 µM] (inactive)
6,O=C(Nc1ccc(-c2nc3ccccc3c(=O)o2)cc1)c1ccco1,102% [at 5 µM] (inactive)
7,CC(C)Oc1ccc(CNC(=O)Oc2ccccc2)cc1,102% (inactive)
8,COc1ccc(C(C)NC(=O)CCc2ccccc2)cc1 (configuration not stated),93.5% (inactive)
9,COc1ccc(C(O)CNc2ccc(C)cc2)cc1 (configuration not stated),78.7% (inactive)
10,Cc1cc(OCCOCCNCc2ccccc2)ccc1C(C)C,92.4% [at 5 µM] (inactive)
11,Cn1c(CNc2ccccc2O)nc2ccccc21,93.3% (inactive)
12,CCCCN1CCC(O)(c2ccccc2)C(C(=O)c2ccccc2)C1 (configuration not stated),98.1% [at 5 µM] (inactive)
13,O=C(Nc1ccccc1F)c1ccc([N+](=O)[O-])s1,110% [at 5 µM] (inactive)
14,CCOc1ccc(OCc2ccc(C(=O)OCc3ccccn3)o2)cc1,101% (inactive)
15,Cc1ccc(-c2nc3ccccn3c2Nc2ccccc2)o1,85.7% (inactive)
16,CCc1ccc(NC(=O)C(=O)NNC(=O)c2cccc(OC)c2)cc1,96% (inactive)
17,Cc1ccc(NCCC(=O)c2cccs2)cc1,101% [at 5 µM] (inactive)
18,CC1(C(=O)OCC(=O)Nc2nnc(-c3ccccc3)o2)CC1(Cl)Cl (configuration not stated),99% (inactive)
19,O=C(COc1ccc(Cl)cc1)Nc1ccc(Cl)cn1,96.5% (inactive)
20,Cn1c(=O)c(Oc2ccc(Cl)cc2)c(O)c2ccccc21,115% (inactive)
21,Cc1ccccc1OCCNc1cc(N2CC(C)NC(C)C2)ccc1[N+](=O)[O-] (configuration not stated),77% (inactive)
22,CC1CCCN(CCCOc2ccc([N+](=O)[O-])cc2)C1 (configuration not stated),92.2% (inactive)
23,CCOc1ccc(-c2cc(CCCC(=O)NCCC(C)C)no2)cc1,96.5% [at 5 µM] (inactive)

row,SMILES,viability
1,Cc1ccc(C2=N/C(=C\c3cccnc3)C(=O)O2)cc1,101% (inactive)
2,O=C1OC(/C=C/c2ccccc2)=NC/1=C\c1cccnc1,93.5% (inactive)
3,COc1ccc(-c2cc(=O)oc(-c3cccc(C)c3)n2)cc1,89.9% (inactive)
4,O=C(CCC1CCCC1)Nc1ccc(Br)cn1,110% (inactive)
5,Cc1cc(C)n(-c2nc(NCCCO)c3c4c(sc3n2)CCCC4)n1,85.3% (inactive)
6,CCOC(=O)c1sc2nc(CSc3ccccc3)nc(NCCN(C)C)c2c1C,97.6% (inactive)
7,CC1=C/C(=N\OS(=O)(=O)c2ccccc2)C(C)=CC1=O,86.8% (inactive)
8,O=C1CSC(=S)N1Cc1cccnc1,77.9% (inactive)
9,O=C(OCn1nnc2ccccc2c1=O)c1ccc(Br)o1,101% (inactive)
10,COc1cccc(C(=O)OCn2nnc3ccccc3c2=O)c1OC,108% (inactive)
11,c1ccc(-c2nc3c(ccc4ccccc43)[nH]2)nc1,83.3% (inactive)
12,O=[N+]([O-])c1ccc(-c2nc3ccc([N+](=O)[O-])cc3[nH]2)cc1,74.4% (inactive)
13,CCOC(=O)CNCCC(=O)c1ccc(Br)cc1,105% (inactive)
14,COc1cc(OC)c2c(OC)cccc2n1,96.1% (inactive)
15,CCN1CCN(c2ccc(S(=O)(=O)N3CCCCC3)cc2NC(=O)c2ccc([N+](=O)[O-])s2)CC1,102% [at 5 µM] (inactive)
16,C/C(=N/NC(=O)c1cc2ccccc2cc1O)C1C(=O)c2ccccc2C1=O,98.7% (inactive)
17,CCN(CC)c1ccc2cc(C(=O)NCc3ccc(F)cc3)c(=N)oc2c1,82.6% (inactive)
18,COCCSc1nnc(NC(=O)CCS(=O)(=O)Cc2ccccc2)s1,108% (inactive)
19,CCC(C)n1nnc2c(=O)oc3ccccc3c21 (configuration not stated),107% (inactive)
20,O=C(Nc1ncc([N+](=O)[O-])s1)c1cccs1,72.9% (inactive)
